Several values for one entry are separate records, joined by “and”; a condition that tells them apart may be missing. Identical values can stand only once. Results filed as inconclusive are left out. Where a call stands in place of a potency, no number is given. Some compounds were tested as several samples or in several runs, with calls that do not always agree. Activity calls are given as the source filed them. Unless noted, the call rests on the fitted dose curve.

One assay can be described thus: qHTS Assay for Identifying Gametocytocidal Compounds (AID 743244; active means well fitted curve in the direction sought with a large enough effect; an effect the other way counts as inactive or inconclusive; further: potency means the concentration at half of the fitted maximal effect;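 on max response: actives lower the fluorescent signal which means gametocytes are killed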). The note with it: P. falciparum 3D7 stage III-V gametocytes, alamarBlue, 72 h; max response: stronger effect = lower value. In short, it runs like this: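 A resazurin-based viability read-out was applied to mature P. falciparum gametocytes: 72 h compound treatment, then 24 h dye incubation, with falling fluorescence signalling gametocytocidal effect.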
On the technique in general: Quantitative high-throughput screening tests each substance at several concentrations.
In the case of `CCOC(=O)C1=C(COCCN)NC(C)=C(C(=O)OC)C1c1ccccc1Cl` (centres undefined), the Potency was 20 µM (active) and the max response was -0.484% (inactive).

Regarding `CN=C1CN(O)C(c2ccccc2)=c2cc(Cl)ccc2=N1`, the max response was 7.17% (inactive). On to `CN1C[C@H](C(=O)N[C@]2(C)O[C@@]3(O)[C@@H]4CCCN4C(=O)[C@H](Cc4ccccc4)N3C2=O)C=C2c3cccc4[nH]cc(c34)C[C@H]21`, for which the Potency was 8.91 µM (active). For `COc1ccc2c(c1)C13CCCC[C@@H]1C(C2)N(C)CC3` (some centres undefined), the max response was 7.6% (inactive).

On to `O=P1(N(CCCl)CCCl)NCCCO1` (centres undefined), for which the max response is -0.339% (inactive) and 12.3% (inactive). Same read-out and setting: as for `CCCCCN(C)CCC(O)(P(=O)(O)O)P(=O)(O)O`, the figure is 17.4% (inactive) and 7.96% (inactive). The same measure, in the same setting: the figure for `O=C1CN=C(c2ccccc2)c2cc([N+](=O)[O-])ccc2N1` is 13.6% (inactive); for `CCCC(C)(COC(N)=O)COC(N)=O` it is -2.61% (inactive). Take `CC(C)C[C@H]1C(=O)N2CCC[C@H]2[C@]2(O)O[C@](NC(=O)[C@@H]3C=C4c5cccc6[nH]c(Br)c(c56)C[C@H]4N(C)C3)(C(C)C)C(=O)N12`: the Potency was 22.4 µM (active) and 1.26 µM (active).

A short description of another assay: qHTS assay for cell viability of HEK293 cells (AID 743288; active means well fitted curve in the direction sought with a large enough effect; an effect the other way counts as inactive or inconclusive; further: nearly all actives have a fitted effect of over 50% in size). The following applies: ATP luminescence (CellTiter-Glo), 18 h, stronger effect = lower value. Summed up:
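ATP luminescence (CellTiter-Glo) reports metabolically competent cell number after parental HEK293 cells, 2,000/well, were treated with DMSO-dissolved compounds for 18 h at 37 C; reagent incubation 30 min, room temperature.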
As for `CN1C[C@H](C(=O)N[C@]2(C)O[C@@]3(O)[C@@H]4CCCN4C(=O)[C@H](Cc4ccccc4)N3C2=O)C=C2c3cccc4[nH]cc(c34)C[C@H]21`, the max response was -13.1% (inactive) and -12.3% (inactive). Same read-out and setting: the figure for `O=P1(N(CCCl)CCCl)NCCCO1` (centres undefined) is -14.2% (inactive) and 0.164% (inactive). The same measure, in the same setting: as for `CCCC(C)(COC(N)=O)COC(N)=O`, the figure is 2.5% (inactive) and 7.62% (inactive).

Another assay can be described thus: qHTS assay for cell viability of the p53RE-bla HCT-116 cell line (AID 743292; active means well fitted curve in the direction sought with a large enough effect; an effect the other way counts as inactive or inconclusive; further: nearly all actives have a fitted effect of over 55% in size). The following applies: p53RE-bla HCT-116 viability, ATP luminescence, 16 h; series mostly up to 95 µM. In short, it runs like this:
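After plating at 4,000 cells per well and a 5 h rest at 37 C, HCT-116 cells carrying p53RE-bla received test chemicals in DMSO. Sixteen hours later at 37 C, CellTiter-Glo was added and luminescence recorded following 30 min at room temperature.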
With `CN1C[C@H](C(=O)N[C@]2(C)O[C@@]3(O)[C@@H]4CCCN4C(=O)[C@H](Cc4ccccc4)N3C2=O)C=C2c3cccc4[nH]cc(c34)C[C@H]21`, the Potency result was “inactive”.

On to `O=P1(N(CCCl)CCCl)NCCCO1` (centres undefined), for which the Potency entry is “inactive”. Same read-out and setting: the entry for `CCCC(C)(COC(N)=O)COC(N)=O` is “inactive”.

A further assay can be described thus: qHTS profiling of the MIPE4 collection as inhibitors of Plasmodium falciparum (DD2) proliferation (Rep 2) (AID 743346; call rule not given here). The following applies: P. falciparum Dd2 in erythrocytes, SYBR Green DNA, 72 h; at 28.5 µM (top of the series) unless noted. In short, it runs like this:
(§1)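 Parasite DNA was quantified by SYBR Green I fluorescence (ex 485, em 535 nm) after overnight lysis in saponin/Triton buffer at room temperature. Cultures at 0.3% parasitemia and 2.5% hematocrit were first exposed to compound for 72 h at 37 C; signals were normalised to artemisinin (0.29 uM) and vehicle wells.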
The compound `O=P1(N(CCCl)CCCl)NCCCO1` (centres undefined) gave a parasite growth, % of control (lower = inhibition) of 39.6%. Still for that read-out and setting: the figure for `C[C@](O)(CS(=O)(=O)c1ccc(F)cc1)C(=O)Nc1ccc(C#N)c(C(F)(F)F)c1` is 33.5%. Regarding `Cc1onc(-c2ccccc2)c1C(=O)N[C@@H]1C(=O)N2[C@@H](C(=O)O)C(C)(C)S[C@@H]12`, the parasite growth, % of control (lower = inhibition) turned out to be 92.1%.

A further assay can be described thus: qHTS profiling of the MIPE4 collection as inhibitors of Plasmodium falciparum (HB3) proliferation (AID 743347; call rule not given here). The note with it: P. falciparum HB3 in erythrocytes, SYBR Green DNA, 72 h; at 28.5 µM (top of the series) unless noted. Summed up:
as §1
In turn, `O=P1(N(CCCl)CCCl)NCCCO1` (centres undefined) yielded a growth, % of control of 65.9%. On the same count and under the same terms, the figure for `C[C@](O)(CS(=O)(=O)c1ccc(F)cc1)C(=O)Nc1ccc(C#N)c(C(F)(F)F)c1` is 27.8%; for `Cc1onc(-c2ccccc2)c1C(=O)N[C@@H]1C(=O)N2[C@@H](C(=O)O)C(C)(C)S[C@@H]12` it is 82.7%.

Test in another assay: not given
The note with it: Ebola virus entry assay, blue channel fluorescence.
Turning to `CO[C@H]1C[C@@H]2CC[C@@H](C)[C@@](O)(O2)C(=O)C(=O)N2CCCC[C@@H]2C(=O)O[C@H]([C@@H](C)C[C@@H]2CC[C@H](O)[C@H](OC)C2)CC(=O)[C@H](C)C=C(C)[C@@H](O)[C@@H](OC)C(=O)[C@H](C)C[C@H](C)C=CC=CC=C1C`, the outcome was inactive.

In the case of `CCOC(=O)C1=C(COCCN)NC(C)=C(C(=O)OC)C1c1ccccc1Cl` (centres undefined), the compound was classed as inactive. With `CN=C1CN(O)C(c2ccccc2)=c2cc(Cl)ccc2=N1`, the compound was called inactive.

Consider `NC(=O)COCCN1CCN(C(c2ccccc2)c2ccc(Cl)cc2)CC1` (centres undefined), for which the call was inactive. Still for that read-out and setting: the entry for `CN1C[C@H](C(=O)N[C@]2(C)O[C@@]3(O)[C@@H]4CCCN4C(=O)[C@H](Cc4ccccc4)N3C2=O)C=C2c3cccc4[nH]cc(c34)C[C@H]21` is “inactive”; for `CC(=O)S[C@@H]1CC2=CC(=O)CC[C@]2(C)[C@H]2CC[C@@]3(C)[C@@H](CC[C@@]34CCC(=O)O4)[C@H]12` it is “inactive”. Same read-out and setting: the entry for `C[C@H](CS)C(=O)N1CCC[C@H]1C(=O)O` is “inactive”.

One may read the AC50 as the midpoint of the concentration-response curve, whichever way the signal moves. `CN1CCN(CCC=C2c3ccccc3Sc3ccc(S(=O)(=O)N(C)C)cc32)CC1`: the AC50 is 4.47 µM (active).

On to `NC(=O)CC[C@@H]1NC(=O)[C@H](Cc2ccccc2)NC(=O)[C@H](Cc2ccc(O)cc2)NC(=O)[C@@H](N)CSSC[C@@H](C(=O)N2CCC[C@H]2C(=O)N[C@@H](CCCN=C(N)N)C(=O)NCC(N)=O)NC(=O)[C@H](CC(N)=O)NC1=O`, for which the result was inactive. Still for that read-out and setting: the entry for `COc1ccc2c(c1)C13CCCC[C@@H]1C(C2)N(C)CC3` (some centres undefined) is “inactive”; for `CC(C=CC1=C(C)CCCC1(C)C)=CC=CC(C)=CC(=O)O` it is “inactive”. On the same count and under the same terms, as for `O=P1(N(CCCl)CCCl)NCCCO1` (centres undefined), the entry is “inactive”; as for `C[C@](O)(CS(=O)(=O)c1ccc(F)cc1)C(=O)Nc1ccc(C#N)c(C(F)(F)F)c1`, “inactive”.

For `CC(O)(P(=O)(O)O)P(=O)(O)O`, the compound was called inactive. The same measure, in the same setting: the entry for `COc1cc([C@@H]2c3cc4c(cc3[C@@H](O[C@@H]3O[C@@H]5CO[C@@H](C)O[C@H]5[C@H](O)[C@H]3O)[C@H]3COC(=O)[C@H]23)OCO4)cc(OC)c1O` is “inactive”; for `N[C@@H](Cc1cc(I)c(Oc2ccc(O)c(I)c2)c(I)c1)C(=O)O` it is “inactive”. Still for that read-out and setting: the entry for `CCCCCN(C)CCC(O)(P(=O)(O)O)P(=O)(O)O` is “inactive”. With `CN(C)CCOc1ccc(/C(=C(/CCCl)c2ccccc2)c2ccccc2)cc1`, the AC50 was 4.47 µM (active). For the compound `O=C1[O][Bi][O]c2ccccc21`, the call was inactive.

In the case of `CCCc1nc(C(C)(C)O)c(C(=O)OCc2oc(=O)oc2C)n1Cc1ccc(-c2ccccc2-c2nn[nH]n2)cc1`, the compound was called inactive. Turning to `COc1cccc2c1C(=O)c1c(O)c3c(c(O)c1C2=O)C[C@@](O)(C(C)=O)C[C@H]3O[C@H]1C[C@H](N)[C@H](O)[C@H](C)O1`, the AC50 is 6.31 µM (active). Still for that read-out and setting: the figure for `C[C@@H]1O[C@@H](O[C@H]2CC[C@@]3(C)[C@H](CC[C@@H]4[C@H]3C[C@@H](O)[C@]3(C)[C@@H](C5=CC(=O)OC5)CC[C@]43O)C2)C[C@H](O)[C@@H]1O[C@H]1C[C@H](O)[C@H](O[C@H]2C[C@H](O)[C@@H](O)[C@@H](C)O2)[C@H](C)O1` (stereo in doubt) is 1 µM (active); for `CN1[C@@H]2CC[C@H]1CC(OC(c1ccccc1)c1ccccc1)C2` (some centres undefined) it is 5.01 µM (active). For the compound `CC1(C)S[C@@H]2[C@H](NC(=O)[C@H](N)c3ccc(O)cc3)C(=O)N2[C@H]1C(=O)O`, the result was inactive.

In the case of `Cc1onc(-c2ccccc2)c1C(=O)N[C@@H]1C(=O)N2[C@@H](C(=O)O)C(C)(C)S[C@@H]12`, the compound was called inactive. On the same count and under the same terms, as for `CC(C)C[C@H]1C(=O)N2CCC[C@H]2[C@]2(O)O[C@](NC(=O)[C@@H]3C=C4c5cccc6[nH]c(Br)c(c56)C[C@H]4N(C)C3)(C(C)C)C(=O)N12`, the entry is “inactive”.

As for `CSCC[C@H](NC(=O)[C@H](Cc1ccc(OS(=O)(=O)O)cc1)NC(=O)[C@@H](N)CC(=O)O)C(=O)NCC(=O)N[C@@H](Cc1c[nH]c2ccccc12)C(=O)N[C@@H](CCSC)C(=O)N[C@@H](CC(=O)O)C(=O)N[C@@H](Cc1ccccc1)C(N)=O`, the call was inactive.

Values taken from PubChem BioAssay (NCATS).
